Structures are written as SMILES. The source made the active and inactive calls. Rule for the calls: active = hit-call score of the fitted dose curve at least 0.9, where 1 is the maximum; inactive = score below 0.9.

What is called AC50 is the midpoint of the concentration-response curve, whichever way the signal moves.

Read-out in experiment [1]: Tissue Factor, F3 (gene 2152)
Briefly: BSK_CASM3C_TissueFactor: BioMAP Diversity Plus: CASM3C Assay for Tissue Factor Biomarker Activity (AID 2283052).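 Note: cell surface tissue factor protein level read by ELISA.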 The settings on record: primary human coronary artery smooth muscle cells; actives raise or lower the signal.

Read-out in experiment [2]: Interferon-gamma inducible Protein 10 (IP10), CXCL10 (gene 3627)
In words: BSK_hDFCGF_IP10: BioMAP Diversity Plus: hDFCGF Assay for Interferon-gamma inducible Protein 10 (IP10) Biomarker Activity (AID 2283053). The settings on record: primary human foreskin fibroblasts; actives raise or lower the signal. An outline of the steps: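 Primary foreskin fibroblasts, human; 24 h compound exposure; IP-10 by ELISA; bidirectional fit vs DMSO.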

Read-out in experiment [3]: Urokinase-type plasminogen activator receptor (uPAR), PLAUR (gene 5329)
In words: BSK_CASM3C_uPAR: BioMAP Diversity Plus: CASM3C Assay for Urokinase-type plasminogen activator receptor (uPAR) Biomarker Activity (AID 2283054).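 Note: cell-surface uPAR protein level quantified by ELISA.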 The settings on record: primary human coronary artery smooth muscle cells; actives raise or lower the signal.

Read-out in experiment [4]: Vascular cell adhesion molecule 1 (VCAM1), VCAM1 (gene 7412)
In words: BSK_CASM3C_VCAM1: BioMAP Diversity Plus: CASM3C Assay for Vascular cell adhesion molecule 1 (VCAM1) Biomarker Activity (AID 2283055).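 Note: VCAM-1 protein level quantified by ELISA on the cells.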 The settings on record: primary human coronary artery smooth muscle cells; actives raise or lower the signal.

Read-out in experiment [5]: Collagen III, COL3A1 (gene 1281)
In words: BSK_hDFCGF_CollagenIII: BioMAP Diversity Plus: hDFCGF Assay for Collagen III Biomarker Activity (AID 2283056). The settings on record: primary human foreskin fibroblasts; actives raise or lower the signal. The method, boiled down: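 hDFCGF primary human dermal fibroblasts; 24 h chemical exposure; collagen III by ELISA; bidirectional curve fit vs DMSO baseline (gain or loss of signal).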

Read-out in experiment [6]: Epidermal growth factor receptor (EGFR), EGFR (gene 1956)
Briefly: BSK_hDFCGF_EGFR: BioMAP Diversity Plus: hDFCGF Assay for Epidermal growth factor receptor (EGFR) Biomarker Activity (AID 2283057). The settings on record: primary human foreskin fibroblasts; actives raise or lower the signal. An outline of the steps:
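hDFCGF system, primary human foreskin fibroblasts; compound 24 h; EGFR measured by ELISA; DMSO = negative control/baseline; bidirectional fitting.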

Experiment [7] is described as follows: BSK_hDFCGF_Proliferation: Cell Proliferation Assessment in the BioMAP Diversity Plus: hDFCGF Assay (AID 2283059).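 Note: curves fitted for both rise and fall of signal versus DMSO baseline.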 The settings on record: primary human foreskin fibroblasts. The method, boiled down: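 Total protein read at 560 nm after 0.1% SRB staining of TCA-fixed human skin fibroblasts, […]. Activity is fitted in both directions relative to DMSO as baseline.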

Read-out in experiment [8]: Macrophage colony-stimulating factor (MCSF), CSF1 (gene 1435)
Briefly: BSK_hDFCGF_MCSF: BioMAP Diversity Plus: hDFCGF Assay for Macrophage colony-stimulating factor (MCSF) Biomarker Activity (AID 2283060). The settings on record: primary human foreskin fibroblasts; actives raise or lower the signal. An outline of the steps: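 ELISA read-out of M-CSF in human dermal foreskin fibroblast cultures, 24 h after chemical dosing; gain or loss of signal fitted bidirectionally relative to DMSO baseline.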

The nature of experiment [9]: BSK_hDFCGF_SRB: Viability Assessment in the BioMAP Diversity Plus: hDFCGF Assay (AID 2283061).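 Note: cells exposed to compound for 24 h before the read.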 The settings on record: primary human foreskin fibroblasts. The method, boiled down:
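Primary human foreskin fibroblasts; 24 h post-dose; fixed 10% TCA, stained 0.1% SRB, A560 read; total protein as overt cytotoxicity measure; curves fit bidirectionally vs DMSO control.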

Read-out in experiment [10]: TIMP metallopeptidase inhibitor 1 (TIMP1), TIMP1 (gene 7076)
Briefly: BSK_hDFCGF_TIMP1: BioMAP Diversity Plus: hDFCGF Assay for TIMP metallopeptidase inhibitor 1 (TIMP1) Biomarker Activity (AID 2283062). The settings on record: primary human foreskin fibroblasts; actives raise or lower the signal. An outline of the steps: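 ELISA readout of TIMP-1 from human dermal foreskin fibroblast cultures 24 h post-dosing. Curves were fitted in both directions against DMSO baseline, with SRB total-protein staining in parallel cultures as a cytotoxicity check.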

Read-out in experiment [11]: Monokine induced gamma interferon (MIG), CXCL9 (gene 4283)
In words: BSK_hDFCGF_MIG: BioMAP Diversity Plus: hDFCGF Assay for Monokine induced gamma interferon (MIG) Biomarker Activity (AID 2283063). The settings on record: primary human foreskin fibroblasts; actives raise or lower the signal. An outline of the steps: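 Fibroblasts (human foreskin, primary) dosed, 24 h, MIG by ELISA; fit bidirectional vs DMSO.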

Read-out in experiment [12]: Matrix Metallopeptidase 1 (MMP1), MMP1 (gene 4312)
Briefly: BSK_hDFCGF_MMP1: BioMAP Diversity Plus: hDFCGF Assay for Matrix Metallopeptidase 1 (MMP1) Biomarker Activity (AID 2283064). The settings on record: primary human foreskin fibroblasts; actives raise or lower the signal. An outline of the steps: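 hDFCGF primary fibroblasts (human foreskin); chemical added; 24 h; MMP1 by ELISA; bidirectional fit vs DMSO.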

Read-out in experiment [13]: Vascular cell adhesion molecule 1 (VCAM1), VCAM1 (gene 7412)
In words: BSK_hDFCGF_VCAM1: BioMAP Diversity Plus: hDFCGF Assay for Vascular cell adhesion molecule 1 (VCAM1) Biomarker Activity (AID 2283065).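 For AC50: VCAM-1 protein level quantified by ELISA after 24 h chemical exposure.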 The settings on record: primary human foreskin fibroblasts; actives raise or lower the signal. An outline of the steps:
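ELISA read-out of VCAM-1 on human skin fibroblasts, 24 h post-dose; gain or loss of signal fitted bidirectionally against DMSO baseline.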

Read-out in experiment [14]: Plasminogen activator inhibitor-1 (PAI1), SERPINE1 (gene 5054)
In words: BSK_hDFCGF_PAI1: BioMAP Diversity Plus: hDFCGF Assay for Plasminogen activator inhibitor-1 (PAI1) Biomarker Activity (AID 2283066). The settings on record: primary human foreskin fibroblasts; actives raise or lower the signal. The method, boiled down:
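Primary dermal fibroblasts (human foreskin), hDFCGF system; compound 24 h; PAI-1 by ELISA; bidirectional fit vs DMSO control.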

Read-out in experiment [15]: Intercellular Adhesion Molecule 1 (ICAM1), ICAM1 (gene 3383)
Briefly: BSK_KF3CT_ICAM1: BioMAP Diversity Plus: KF3CT Assay for Intercellular Adhesion Molecule 1 (ICAM1) Biomarker Activity (AID 2283067). The settings on record: primary human keratinocytes with fibroblasts; actives raise or lower the signal. The method, boiled down: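 ELISA readout of ICAM-1; KF3CT human skin co-culture (keratinocytes + foreskin fibroblasts), 24 h post-dose; gain/loss fit vs DMSO baseline.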

Read-out in experiment [16]: Interferon-gamma inducible Protein 10 (IP10), CXCL10 (gene 3627)
Briefly: BSK_KF3CT_IP10: BioMAP Diversity Plus: KF3CT Assay for Interferon-gamma inducible Protein 10 (IP10) Biomarker Activity (AID 2283068). The settings on record: primary human keratinocytes with fibroblasts; actives raise or lower the signal. The method, boiled down: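 Human keratinocyte plus foreskin fibroblast primary co-culture exposed to test chemical for 24 h; IP-10 measured by ELISA. Concentration-response fitted bidirectionally against DMSO control as baseline.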

Experiment [17] can be described thus: BSK_KF3CT_SRB: Viability Assessment in the BioMAP Diversity Plus: KF3CT Assay (AID 2283069).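 Note: total protein by sulforhodamine B staining as a cytotoxicity measure; read 24 h after compound addition.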 The settings on record: primary human keratinocytes with fibroblasts. The method, boiled down: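 Keratinocytes co-cultured with foreskin fibroblasts (human primary); chemical added, 24 h; fix 10% TCA, stain 0.1% SRB, A560. Bidirectional fit vs DMSO.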
Read-out in experiment [18]: Interleukin-1 alpha (IL1a), IL1A (gene 3552)
In words: BSK_KF3CT_IL1a: BioMAP Diversity Plus: KF3CT Assay for Interleukin-1 alpha (IL1a) Biomarker Activity (AID 2283070). The settings on record: primary human keratinocytes with fibroblasts; actives raise or lower the signal. The method, boiled down:
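Chemicals were dosed onto co-cultured human keratinocytes and foreskin fibroblasts, IL-1a was quantified by ELISA at 24 h, and activity was fitted in both directions relative to DMSO controls.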

Read-out in experiment [19]: TIMP metallopeptidase inhibitor 2 (TIMP2), TIMP2 (gene 7077)
In words: BSK_KF3CT_TIMP2: BioMAP Diversity Plus: KF3CT Assay for TIMP metallopeptidase inhibitor 2 (TIMP2) Biomarker Activity (AID 2283071). The settings on record: primary human keratinocytes with fibroblasts; actives raise or lower the signal. The method, boiled down: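 Cells: human keratinocytes co-cultured with foreskin fibroblasts. Treat with chemical, 24 h. Measure TIMP-2 by ELISA; fit curves bidirectionally vs DMSO baseline.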

For the compound `CC1(C)CCC(=Cc2ccc(Cl)cc2)C1(O)Cn1cncn1` (stereo not given), the outcome in experiment [1], in experiment [2], in experiment [3], in experiment [4], in experiment [5] and in [6] was inactive. Moreover, the outcome in experiment [8], in [9], in experiment [10], in experiment [11], in experiment [12] and in experiment [13] was inactive. Further, the result in experiment [14], in [15], in experiment [16], in [17], in experiment [18] and in experiment [19] was inactive. Further, the concentration at half-maximal activity (AC50) in [7] was 1.31 µM (active).
In the case of `CCC(C)n1c(=O)[nH]c(C)c(Br)c1=O` (stereo not given), the result in experiment [1], in experiment [2], in experiment [3], in experiment [4], in experiment [5] and in experiment [6] was inactive. For the same compound, the result in experiment [7], in [8], in experiment [9], in [10], in [11] and in [12] was inactive. Further, the result in [13], in experiment [14], in [15], in experiment [16], in [17] and in [18] was inactive. For the same compound, the result in experiment [19] was inactive.
Turning to `C=CCOC(=O)C(C)(C)OC(=O)c1cc(-n2c(=O)cc(C(F)(F)F)n(C)c2=O)ccc1Cl`, the result in experiment [1], in experiment [4], in experiment [5], in [7], in [9] and in experiment [11] was inactive. Also, the outcome in experiment [13], in experiment [15], in experiment [17] and in experiment [18] was inactive. Also, the half-maximal activity concentration (AC50) is 1.2 µM (active) in experiment [2]; 0.984 µM (active) in experiment [3]; 0.98 µM (active) in experiment [6]; 1.88 µM (active) in [8]; 30.3 µM (active) in experiment [10]; 3.97 µM (active) in [12]. Moreover, the concentration at half-maximal activity (AC50) in [14] was 3.51 µM (active); in [16] it was 6.34 µM (active); in experiment [19], 27.9 µM (active).
Consider `COP(=S)(OC)Oc1ccc([N+](=O)[O-])c(C)c1`, for which the outcome in experiment [1], in experiment [3], in [4], in experiment [6], in [9] and in experiment [10] was inactive. Besides, the outcome in experiment [11], in [12], in [14], in experiment [15], in [16] and in experiment [17] was inactive. For the same compound, the outcome in experiment [18] and in experiment [19] was inactive. Further, the concentration at half-maximal activity (AC50) is 14 µM (active) in [2]; 22.7 µM (active) in experiment [5]; 24.2 µM (active) in experiment [7]; 13.2 µM (active) in experiment [8]; 9.37 µM (active) in [13].
For `Nc1c(Cl)c(Cl)nc(C(=O)O)c1Cl`, the outcome in [1], in [2], in [3], in [4], in experiment [5] and in experiment [6] was inactive. Moreover, the outcome in experiment [7], in experiment [8], in experiment [9], in [10], in experiment [11] and in experiment [12] was inactive. Moreover, the outcome in [13], in experiment [14], in [15], in [16], in [17] and in experiment [18] was inactive. In addition, the result in [19] was inactive.

(Values after PubChem BioAssay (EPA / NIEHS).)
